# PubChem BioAssay AID1910 (Broad Institute, 2009)
# The whole screen tested about 300,000 compounds, of which about 950 (0.32%) were called active. This is one part of a sample in which actives are shown more often than they occur. A number with no mark means an inactive call.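 Rule for the calls: active = mean activation of at least 10% of the iron chelator positive control signal, with at least half of replicates also reaching 10%; inconclusive = mean and replicate majority disagree about reaching 10%; inactive = mean and most replicates under 10%.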
# Experiment: hypoxia response element reporter activation – cell-based, U2OS HRE-luciferase, luminescence, primary screen (AID 1910)
# Conditions: stronger effect = higher value, screened at 7.5 µM (by protocol), normalized: DMSO 0%, desferrioxamine 100%
row,SMILES,activation
1,COc1ccc(S(=O)(=O)N2CCOC2CNC(=O)C(=O)NCc2ccncc2)cc1OC (configuration not stated),0.131%
2,COc1ccc(-c2cc(C(F)(F)F)nc(SCC(=O)Nc3ccc4c(c3)OCO4)n2)cc1OC,-1.49%
3,COc1ccc(NC(=O)C(C)N2c3cccc4cccc(c34)S2(=O)=O)c(OC)c1 (configuration not stated),0.272%
4,CC(=O)N1CCc2c(sc(NC(=O)CCS(=O)(=O)c3ccc(C)cc3)c2C(N)=O)C1,-0.0953%
5,Cc1nn(C)cc1C(=O)c1ccccc1,0.273%
6,Cn1ccnc1-c1nnn(-c2ccc(F)cc2)n1,2.61%
7,COc1ccc(NC(=O)CCCC(=O)c2ccccc2)cc1,0.37%
8,Cc1ccc(C(=O)Nc2nnc(C3=COCCO3)o2)cc1C,0.0306%
9,COc1ccc(N(CC(=O)Nc2cc(OC)ccc2OC)S(=O)(=O)c2c(C)noc2C)cc1,10.1% (active)
10,CC1C(=O)N2CCCc3cc(S(=O)(=O)NCc4ccc(F)cc4)cc1c32 (configuration not stated),2.62%
11,CCCN(CCC)C(=S)Nc1cc(C(=O)OC)ccc1C(=O)OC,166% (active)
12,c1ccc(-c2nc(NCc3ccco3)c3ccccc3n2)cc1,0.461%
13,C/C(=N\NC(=O)Cc1ccc(Cl)cc1)c1ccccn1,17.7% (active)
14,CCOc1cccc(/C=N/NC(=S)NCCN2CCOCC2)c1O,0.43%
15,O=C(CCCO)N/N=C/c1cc(Br)ccc1O,-1.18%
16,Cc1cccc(C(=O)OC(C)CN2CCCC2)c1 (configuration not stated),15% (active)
17,Cc1ccc(OCc2cc(C(=O)N(C)CCc3ccccc3)no2)cc1C,4.07%
18,CS(=O)(=O)c1ccc(Cl)c(NC(=O)COC(=O)c2cccc(S(=O)(=O)N3CCCC3)c2)c1,0.78%
19,COC(=O)C1CCN(C(=O)NC2CC(=O)N(c3ccc4c(c3)OCCO4)C2)CC1 (configuration not stated),2.77%
20,Cc1ccc(Nc2c3c(nc4ccccc24)CCC3)cc1,97.4% (active)
21,COc1ccccc1C1=CC(=O)CCC1,0.17%
22,CCOc1ccccc1OCC(=O)Nc1ccccc1C(=O)NC1CC1,0.735%
23,Cc1cccc(C(=O)OC(C)C(=O)NC2CCCc3ccccc32)c1O (configuration not stated),-0.427%
24,CC(NC(=O)c1ccccc1SCC(=O)N1CCCC1)c1ccccc1 (configuration not stated),-0.504%
25,CC(C)N(c1ccccc1)c1ncnc(NCCC(=O)O)c1[N+](=O)[O-],173% (active)
26,Cc1cc(C)nc(-n2ncc3c2CC(c2ccc(C(C)C)cc2)CC3=O)n1 (configuration not stated),0.0559%
27,O=C(c1ccc(F)cc1)N1CCC(C(=O)N2CCN(S(=O)(=O)c3ccccc3Br)CC2)CC1,1.51%
